# Laboratory results from the supplement of paper PMC8728848.
# Many of the other results were omitted from the sample, so the strongest signals are more common in it than they were.
# Legend:
# Assay in all cases: glycan array binding signal (z-score within array); higher = stronger binding
# Conditions in all cases: glycan notation: IUPAC condensed, linker removed
# [1] = molecular target: Fuc(a1-2)Gal(b1-3)GlcNAc(b1-3)[Gal(b1-4)GlcNAc(b1-6)]Gal(b1-4)Glc
# Procedure, shortened: (§1)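 From the Consortium for Functional Glycomics database, 3228 arrays were curated, keeping only those whose protein sequence was available. Binding is given as a within-array Z-score averaged across arrays sharing a protein sequence and across linkers. Negative Z-scores can be read as non-binding.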
# [2] = molecular target: Fuc(a1-2)Gal(b1-4)GlcNAc(b1-3)Gal(b1-4)GlcNAc
# Procedure, shortened: as §1
# [3] = molecular target: Fuc(a1-2)Gal(b1-4)GlcNAc6S
# Procedure, shortened: as §1
# [4] = molecular target: Fuc(a1-2)Gal(b1-4)[Fuc(a1-3)]GlcNAc(b1-2)[Fuc(a1-2)Gal(b1-4)[Fuc(a1-3)]GlcNAc(b1-4)]Man(a1-3)[Fuc(a1-2)Gal(b1-4)[Fuc(a1-3)]GlcNAc(b1-2)Man(a1-6)]Man(b1-4)GlcNAc(b1-4)GlcNAc
# Procedure, shortened: as §1
# [5] = molecular target: Fuc(a1-2)[Gal(a1-3)]Gal(b1-4)GlcNAc
# Procedure, shortened: as §1
# [6] = molecular target: Fuc(a1-3)[Gal(b1-4)]GlcNAc(b1-2)Man(a1-3)[Fuc(a1-3)[Gal(b1-4)]GlcNAc(b1-2)Man(a1-6)]Man(b1-4)GlcNAc(b1-4)GlcNAc
# Procedure, shortened: as §1
# [7] = molecular target: Fuc(a1-3)[Gal(b1-4)]GlcNAc(b1-2)Man(a1-3)[Fuc(a1-3)[Gal(b1-4)]GlcNAc(b1-2)Man(a1-6)]Man(b1-4)GlcNAc(b1-4)[Fuc(a1-6)]GlcNAc
# Procedure, shortened: as §1
# [8] = molecular target: Fuc(a1-3)[Gal(b1-4)]GlcNAc(b1-6)GalNAc
# Procedure, shortened: as §1
# Gal(a1-3)Gal = molecular target: Gal(a1-3)Gal
# Procedure, shortened: as §1
# [9] = molecular target: Gal(a1-3)Gal(b1-4)GlcNAc(b1-2)Man(a1-3)[Gal(a1-3)Gal(b1-4)GlcNAc(b1-2)Man(a1-6)]Man(b1-4)GlcNAc(b1-4)GlcNAc
# Procedure, shortened: as §1
# [10] = molecular target: Gal(a1-3)[Gal(a1-4)]Gal(b1-4)GlcNAc
# Procedure, shortened: as §1
# Gal(a1-6)Glc = molecular target: Gal(a1-6)Glc
# Procedure, shortened: as §1
# [11] = molecular target: Gal(b1-3)GlcNAc(b1-2)[Gal(b1-3)GlcNAc(b1-6)]Man(a1-6)[Gal(b1-3)GlcNAc(b1-2)Man(a1-3)]Man(b1-4)GlcNAc(b1-4)GlcNAc
# Procedure, shortened: as §1
# [12] = molecular target: Gal(b1-3)GlcNAc(b1-3)Gal(b1-3)GlcNAc
# Procedure, shortened: as §1
# [13] = molecular target: Gal(b1-3)GlcNAc(b1-3)Gal(b1-4)GlcNAc(b1-3)Gal(b1-4)GlcNAc(b1-2)[Gal(b1-3)GlcNAc(b1-3)Gal(b1-4)GlcNAc(b1-3)Gal(b1-4)GlcNAc(b1-6)]Man(a1-6)[Gal(b1-3)GlcNAc(b1-3)Gal(b1-4)GlcNAc(b1-3)Gal(b1-4)GlcNAc(b1-2)Man(a1-3)]Man(b1-4)GlcNAc(b1-4)[Fuc(a1-6)]GlcNAc
# Procedure, shortened: as §1
# [14] = molecular target: Gal(b1-3)GlcNAc(b1-3)Gal(b1-4)GlcNAc(b1-6)[Gal(b1-3)GlcNAc(b1-3)]Gal(b1-4)Glc
# Procedure, shortened: as §1
# [15] = molecular target: Gal(b1-3)GlcNAc(b1-6)[Gal(b1-3)]GalNAc
# Procedure, shortened: as §1
# [16] = molecular target: Gal(b1-3)[Neu5Ac(b2-6)]GalNAc
# Procedure, shortened: as §1
# [17] = molecular target: Gal(b1-4)GlcNAc(b1-3)Gal(b1-4)GlcNAc(b1-3)Gal(b1-4)GlcNAc(b1-2)Man(a1-3)[Gal(b1-4)GlcNAc(b1-3)Gal(b1-4)GlcNAc(b1-3)Gal(b1-4)GlcNAc(b1-2)Man(a1-6)]Man(b1-4)GlcNAc(b1-4)GlcNAc
# Procedure, shortened: as §1
# [18] = molecular target: Gal(b1-4)GlcNAc(b1-3)Gal(b1-4)GlcNAc(b1-3)Gal(b1-4)GlcNAc(b1-3)Gal(b1-4)GlcNAc(b1-3)Gal(b1-4)GlcNAc(b1-2)[Gal(b1-4)GlcNAc(b1-3)Gal(b1-4)GlcNAc(b1-3)Gal(b1-4)GlcNAc(b1-3)Gal(b1-4)GlcNAc(b1-3)Gal(b1-4)GlcNAc(b1-6)]Man(a1-6)[Gal(b1-4)GlcNAc(b1-3)Gal(b1-4)GlcNAc(b1-3)Gal(b1-4)GlcNAc(b1-3)Gal(b1-4)GlcNAc(b1-3)Gal(b1-4)GlcNAc(b1-2)Man(a1-3)]Man(b1-4)GlcNAc(b1-4)[Fuc(a1-6)]GlcNAc
# Procedure, shortened: as §1
# Gal(b1-4)GlcNAc6P = molecular target: Gal(b1-4)GlcNAc6P
# Procedure, shortened: as §1
# Gal3S(b1-3)GalNAc = molecular target: Gal3S(b1-3)GalNAc
# Procedure, shortened: as §1
# Gal3S(b1-4)Glc = molecular target: Gal3S(b1-4)Glc
# Procedure, shortened: as §1
# [19] = molecular target: Gal3S(b1-4)[Fuc(a1-3)]Glc6S
# Procedure, shortened: as §1
# Gal3S4S(b1-4)GlcNAc = molecular target: Gal3S4S(b1-4)GlcNAc
# Procedure, shortened: as §1
# Gal3S6S(b1-4)GlcNAc = molecular target: Gal3S6S(b1-4)GlcNAc
# Procedure, shortened: as §1
binder,measurement,setting,value
"Ovorubin (Pomacea canaliculata), J7I2T6 (protein) MFVATSLLLAIATLVVRASPHNYLIMDIEPPKSVSERDILNLLSPLQVKHSFRVTGSTRLLIVIRLDAQSYEKLDEITVPGKVEVIPAVNMADTMERCGVSWPRVELTDDNVTLFESESTLTDVTKEQLKAMLIGYGEHMSGLLQAHRFEYYQAAGATPHRHFVFVNSVPDEIEVFGREGVDIWGGPGEFVVKPQYVTRI",glycan array binding signal (z-score),[1],0.184
same,glycan array binding signal (z-score),[2],0.006
same,glycan array binding signal (z-score),[3],0.049
same,glycan array binding signal (z-score),[4],0.485
same,glycan array binding signal (z-score),[5],-0.498
same,glycan array binding signal (z-score),[6],0.055
same,glycan array binding signal (z-score),[7],-0.362
same,glycan array binding signal (z-score),[8],0.355
same,glycan array binding signal (z-score),Gal(a1-3)Gal,-0.576
same,glycan array binding signal (z-score),[9],0.572
same,glycan array binding signal (z-score),[10],7.96
same,glycan array binding signal (z-score),Gal(a1-6)Glc,-1.13
same,glycan array binding signal (z-score),[11],4.93
same,glycan array binding signal (z-score),[12],-0.763
same,glycan array binding signal (z-score),[13],2.9
same,glycan array binding signal (z-score),[14],-0.801
same,glycan array binding signal (z-score),[15],0.3
same,glycan array binding signal (z-score),[16],-0.862
same,glycan array binding signal (z-score),[17],0.387
same,glycan array binding signal (z-score),[18],2.67
same,glycan array binding signal (z-score),Gal(b1-4)GlcNAc6P,-0.461
same,glycan array binding signal (z-score),Gal3S(b1-3)GalNAc,0.802
same,glycan array binding signal (z-score),Gal3S(b1-4)Glc,-0.766
same,glycan array binding signal (z-score),[19],3.72
same,glycan array binding signal (z-score),Gal3S4S(b1-4)GlcNAc,9.33
same,glycan array binding signal (z-score),Gal3S6S(b1-4)GlcNAc,4.31
